Source: PubChem BioAssay
Records with an inconclusive call do not appear. Activity calls are given as the source filed them. Unless noted, no cut-off is given here; in the data, nearly all actives have AC50 up to about 26 µM.

How the values were obtained:
[1] = growth inhibition of DIPG glioma cells, dose response, cell-based, SU-DIPG-XVII, MIPE5.0, CellTiter-Glo, qHTS (AID 1347060); conditions: SU-DIPG-XVII viability, CellTiter-Glo ATP luminescence;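 note: cells exposed to compound for 48 hours before viability readout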
[2] = growth inhibition of DIPG glioma cells, dose response, cell-based, JHH-DIPG-1, MIPE4.0, CellTiter-Glo, qHTS (AID 1347062; cut-off not given, nearly all actives have AC50 up to about 27 µM;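 note: cells exposed to compound for two days before readout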); conditions: JHH-DIPG-1 viability, CellTiter-Glo ATP luminescence
[3] = growth inhibition of DIPG glioma cells, dose response, cell-based, SU-DIPG-IV, MIPE4.0, CellTiter-Glo, qHTS (AID 1347063; cut-off not given, nearly all actives have AC50 up to about 30 µM;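 note: compound exposure lasted 48 hours before the viability readout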); conditions: SU-DIPG-IV viability, CellTiter-Glo ATP luminescence
[4] = viability loss in pontine glioma line – cell-based, SU-DIPG-XXV, MIPE5.0, CellTiter-Glo, qHTS, dose response (AID 1347065); conditions: CellTiter-Glo ATP luminescence;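 note: cells exposed to compound for 48 hours before ATP readout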
[5] = JHH-DIPG-1 glioma cell viability, MIPE5.0 library, CellTiter-Glo luminescence, qHTS (AID 1347067); conditions: JHH-DIPG-1 glioma viability, CellTiter-Glo ATP luminescence;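 note: cells exposed to compound for 48 hours before readout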
[6] = SU-DIPG-XXV glioma cell viability, MIPE5.0 library, qHTS (AID 1347068; cut-off not given, nearly all actives have IC50 up to about 30 µM;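 note: cells exposed to compound for 48 hours before viability readout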)
[7] = sensitizers of A549 cells to miR-34 induction, primary screen, imaging, A549 dox-inducible miR-34, nuclei and caspase counts (AID 1347080;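 active = compounds whose cell count with miR-34 switched on is under 0.7 times the count with it off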); conditions: A549 miR-34 inducible, Hoechst nuclei count, 48 h
[8] = survival rescue of mitochondrial mutant cells in low glucose, primary screen, MELAS cybrids, Rieske KO mouse fibroblasts, CellTiter-Glo (AID 1508586;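 active = mean z-score across replicates of 1.96 or higher in either the MELAS or the Rieske mutant cell line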;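 note: z relative to plate mean and SD of compound and empty wells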)
[9] = SU-DIPG-VI glioma cell viability, MIPE4.0 library, CellTiter-Glo luminescence, qHTS (AID 1347066; cut-off not given, nearly all actives have AC50 up to about 30 µM;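 note: cells exposed to compound for 48 hours before readout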); conditions: CellTiter-Glo ATP luminescence

SMILES	AC50 [1]	AC50 [2]	AC50 [3]	AC50 [4]	AC50 [5]	IC50 [6]	fold change ([7]; stronger effect = lower value, cell number ratio, induced over uninduced)	fold change ([7]; measured here: relative caspase fold change +Dox/-Dox)	cell count ([7]; measured here: total cells with miR-34 induction, stronger effect = lower value)	cell count ([7]; measured here: total cells without miR-34 induction)	z-score ([8]; MELAS cybrid survival, CellTiter-Glo 48 h, stronger effect = higher value)	z-score ([8]; Rieske KO mouse fibroblast survival, CellTiter-Glo 72 h)	AC50 [9]
CNC(=O)Nc1ccc(-c2nc(N3CC4CCC(C3)O4)c3cnn(C4CCC5(CC4)OCCO5)c3n2)cc1	0.742 µM (active)	1.87 µM (active)	0.0264 µM (active)	0.332 µM (active)	1.48 µM (active)	1.86 µM (active)	1.12 (inactive)	0.588	3730	3320	3.93 (active)	-1.7	–
CCN1CCC(n2cc(CNc3cc(Cl)c4ncc(C#N)c(Nc5ccc(F)c(Cl)c5)c4c3)nn2)CC1	18.6 µM (active)	20.9 µM (active)	18.7 µM (active)	23.5 µM (active)	–	–	–	–	–	–	–	–	16.6 µM (active)
C[C@@H]1COC(Nc2ccc3ncnc(Nc4ccc(OCc5nccs5)c(Cl)c4)c3c2)=N1	20.9 µM (active)	18.7 µM (active)	16.6 µM (active)	20.9 µM (active)	–	23.5 µM (active)	–	–	–	–	–	–	–
